The source of these data is PubChem BioAssay (EPA / NIEHS).

Each structure is given as a SMILES string. Records with an inconclusive call do not appear. The source made the active and inactive calls. Rule for the calls, unless noted: active = hit-call score of the fitted dose curve at least 0.9, where 1 is the maximum; inactive = score below 0.9.

The nature of test [1]: ATG_TAL_CIS: Attagene CIS-FACTORIAL HepG2 Assay for human TAL Basal Promoter (AID 2282966).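 Note: background control endpoint measuring basal TAL promoter reporter mRNA not a specific factor.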 The note with it: HepG2 Attagene cis-factorial TAL promoter reporter; actives raise or lower the signal. The essentials: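 Fluorescence of labelled reporter cDNA fragments, resolved by capillary electrophoresis, gave the readout. Human HepG2 liver cells carried transiently transfected cis-element reporter units and were treated for 24 hours; activity was fitted bidirectionally against DMSO.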

Test [2] is described as follows: ATG_TGFb_CIS: Attagene CIS-FACTORIAL HepG2 Assay for human Transforming Growth Factor (TGF) (AID 2282967). The note with it: HepG2 Attagene CIS TGFb reporter, mRNA transcription; actives raise or lower the signal. In short, it runs like this:
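Readout: fluorescently labeled reporter cDNA fragments resolved by capillary electrophoresis after RT-PCR. Transfected HepG2 cells dosed for 24 h; endogenous TF activity at TGFB1-linked cis element; gain or loss fitted relative to DMSO.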

The target of test [3] is X-box-binding protein 1 (Homo sapiens) (UniProt P17861). As to the kind of experiment: ATG_Xbp1_CIS: Attagene CIS-FACTORIAL HepG2 Assay for human X-box Binding Protein 1 (XBP1) (AID 2282972). The note with it: HepG2 XBP1 cis-element reporter, Attagene multiplex; actives raise or lower the signal. The essentials:
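HepG2 cells transiently transfected with multiple cis-element reporter units report endogenous TF activity; 24 h exposure, then reporter mRNA measured by RT-PCR, 6-FAM labelling, HpaI digestion and capillary electrophoresis. Bidirectional fitting versus DMSO.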

Test [4] deals with Glucocorticoid receptor (Homo sapiens) (UniProt P04150). In words: ATG_GR_TRANS: Attagene TRANS-FACTORIAL HepG2 Assay for human Glucocorticoid Receptor (GR) (AID 2282978; active = hit-call score of the fitted dose curve at least 0.9, where 1 is the maximum;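 note: activators score as hits since higher reporter transcript over DMSO is fitted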). The note with it: HepG2 Attagene TRANS GR reporter, mRNA transcription. The essentials:
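Transient MRTU transfection of HepG2 (GAL4-UAS reporters, exogenous NR-GAL4 chimeras), 24 h dosing. Readout: reporter transcript via RT-PCR + capillary electrophoresis fluorescence. Positive direction vs DMSO baseline.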

Test [5] has as its target Bile acid receptor (Homo sapiens) (UniProt Q96RI1). In words: ATG_FXR_TRANS: Attagene TRANS-FACTORIAL HepG2 Assay for Farnesoid X Receptor (FXR) (AID 2282979; active = hit-call score of the fitted dose curve at least 0.9, where 1 is the maximum;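 note: hits raise reporter mRNA above DMSO so AC50 marks FXR activation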). The note with it: HepG2 Attagene TRANS FXR-GAL4 reporter transcription. In short, it runs like this:
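Transient transfection of HepG2 with multiplexed GAL4-UAS reporter units; exogenous FXR-GAL4 chimera. Dose 24 h → TriZol RNA → oligo(dT) RT → PCR, 6-FAM primer extension, HpaI cut → CE. Gain vs DMSO.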

Test [6] can be described thus: ATG_M_06_TRANS: Attagene TRANS-FACTORIAL HepG2 Assay for M06 Transcription Factor (Internal Marker) (AID 2282983; active = hit-call score of the fitted dose curve at least 0.9, where 1 is the maximum). The note with it: HepG2 Attagene TRANS M06 internal marker reporter. In short, it runs like this:
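Transfect HepG2 with MRTUs → dose compounds 24 h → isolate RNA, oligo(dT) RT → PCR with reporter primers → 6-FAM primer extension → HpaI digest → CE fragment analysis. Positive direction vs DMSO.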

Test [7] addresses Transcriptional activator Myb (Homo sapiens) (UniProt P10242). In words: ATG_Myb_CIS: Attagene CIS-FACTORIAL HepG2 Assay for human Myeloblastosis (Myb) Proto-Oncogene Transcription Factor (AID 2282986). The note with it: HepG2 Attagene CIS-FACTORIAL Myb reporter transcription; actives raise or lower the signal. The essentials:
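HepG2, transient MRTU transfection (cis-element promoters, endogenous TF activity), 24 h compound exposure. Readout: reporter mRNA via RT-PCR, 6-FAM labeling, HpaI digest, capillary electrophoresis. Gain/loss fit vs DMSO.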

Test [8] concerns the target Nuclear respiratory factor 1 (Homo sapiens) (UniProt Q16656). As to the kind of experiment: ATG_NRF1_CIS: Attagene CIS-FACTORIAL HepG2 Assay for human Nuclear Respiratory Factor 1 (NRF1) Orphan Gene (AID 2282987). The note with it: HepG2 NRF1 cis-element reporter, Attagene multiplex; actives raise or lower the signal. The essentials: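 Endogenous NRF1-driven reporter transcription measured in transiently transfected human HepG2 liver cells. Readout: reporter mRNA by RT-PCR and capillary electrophoresis with fluorescence detection, 24 h post-dosing. Gain or loss of signal fitted relative to DMSO baseline.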

A short description of test [9]: ATG_NFI_CIS: Attagene CIS-FACTORIAL HepG2 Assay for human Nuclear Factor I (NFI) (AID 2282989). The note with it: HepG2 cis-regulatory reporter, NFI response element transcription; actives raise or lower the signal. In short, it runs like this:
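Read-out: reporter mRNA via RT-PCR plus capillary electrophoresis with fluorescence detection. Transiently transfected HepG2 (endogenous TF activity on cis promoters), 24 h compound exposure; gain or loss of signal fitted against DMSO.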

Test [10] has as its target Myc proto-oncogene protein (Homo sapiens) (UniProt P01106). In words: ATG_Myc_CIS: Attagene CIS-FACTORIAL HepG2 Assay for human Myelocytomatosis (Myc) Proto-Oncogene Transcription Factor (AID 2282990). The note with it: HepG2, Attagene cis-reporter transcription factor activity; actives raise or lower the signal. In short, it runs like this: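 HepG2 cells transiently transfected with multiple cis-promoter-driven reporter transcription units, so endogenous TF activity is read. After 24 h compound exposure, reporter mRNA was quantified by RT-PCR, 6-FAM labelling, HpaI digestion and capillary electrophoresis; bidirectional fit versus DMSO.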

A short description of test [11]: ATG_VDRE_CIS: Attagene CIS-FACTORIAL HepG2 Assay for human Vitamin D Receptor Element (VDRE) (AID 2282968). The note with it: HepG2 VDRE cis-reporter transcription, actives raise or lower the signal. The essentials: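 RT-PCR/CE readout of reporter mRNA; HepG2, transient transfection, 24 h dosing; DMSO baseline; bidirectional analysis.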
The target in test [12] is Nuclear receptor subfamily 1 group I member 3 (Homo sapiens) (UniProt Q14994). As to the kind of experiment: ATG_CAR_TRANS: Attagene TRANS-FACTORIAL HepG2 Assay for human Constitutive Androstane Receptor (CAR) (AID 2282969; active = hit-call score of the fitted dose curve at least 0.9, where 1 is the maximum;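 note: activators raise reporter mRNA above DMSO so AC50 marks induction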). The note with it: HepG2 Attagene TRANS-FACTORIAL CAR reporter. In short, it runs like this: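 HepG2 cells transiently transfected with multiplexed GAL4-UAS reporter units expressing chimeric NR-Gal4 proteins; compound exposure 24 h. Reporter mRNA measured by RT-PCR, 6-FAM labelling, HpaI digestion and capillary electrophoresis; gain-of-signal fitted against DMSO baseline.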
Chain of Nuclear receptor subfamily 1 group I member 3 (Homo sapiens) (Q14994 whole entry, looked up, the tested form may be a part): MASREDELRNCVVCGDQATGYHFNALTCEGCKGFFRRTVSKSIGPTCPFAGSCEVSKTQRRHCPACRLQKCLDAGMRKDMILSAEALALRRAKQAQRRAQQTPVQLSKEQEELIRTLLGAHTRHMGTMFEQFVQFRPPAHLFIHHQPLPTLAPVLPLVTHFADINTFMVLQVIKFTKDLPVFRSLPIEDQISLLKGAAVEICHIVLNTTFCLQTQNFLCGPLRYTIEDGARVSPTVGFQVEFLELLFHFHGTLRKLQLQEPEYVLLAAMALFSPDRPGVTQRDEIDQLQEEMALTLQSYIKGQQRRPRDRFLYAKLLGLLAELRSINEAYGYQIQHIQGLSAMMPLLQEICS

For test [13], the target named is Estrogen receptor (Homo sapiens) (UniProt P03372). As to the kind of experiment: ATG_ERa_TRANS: Attagene TRANS-FACTORIAL HepG2 Assay for human Estrogen Receptor alpha (ERa) (AID 2282970; active = hit-call score of the fitted dose curve at least 0.9, where 1 is the maximum). The note with it: HepG2 Attagene TRANS ERa GAL4 reporter, mRNA. In short, it runs like this:
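Human liver HepG2, transient transfection of multiple GAL4-UAS reporter units; TRANS format (exogenous NR-Gal4 chimera). 24 h dosing. Readout: reporter mRNA, RT-PCR, 6-FAM primer extension, HpaI digest, capillary electrophoresis. Positive direction vs DMSO.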

A short description of test [14]: ATG_M_19_TRANS: Attagene TRANS-FACTORIAL HepG2 Assay for M19 Transcription Factor (Internal Marker) (AID 2282974; active = hit-call score of the fitted dose curve at least 0.9, where 1 is the maximum). The note with it: HepG2 Attagene TRANS-FACTORIAL M19 internal marker reporter. The essentials:
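24 h chemical exposure of transiently transfected HepG2 (MRTU library). RNA → oligo(dT) RT → PCR → 6-FAM labelling → HpaI cut → CE fluorescence. Positive-direction fit vs DMSO baseline; background internal-marker readout.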

Test [15] deals with Oxysterols receptor LXR-beta (Homo sapiens) (UniProt P55055). In words: ATG_LXRb_TRANS: Attagene TRANS-FACTORIAL HepG2 Assay for human Liver X Receptor beta (LXRb) (AID 2282981; active = hit-call score of the fitted dose curve at least 0.9, where 1 is the maximum). The note with it: HepG2 Attagene TRANS GAL4-LXRb reporter, mRNA. The essentials:
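In this TRANS format, exogenous chimeric NR-Gal4 protein activity, not endogenous factors, drives reporter expression in transfected human HepG2 cells. Exposure lasted 24 h; reporter mRNA was read by fluorescent capillary electrophoresis.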

Test [16] has as its target Hepatocyte nuclear factor 4-alpha (Homo sapiens) (UniProt P41235). As to the kind of experiment: ATG_HNF4a_TRANS: Attagene TRANS-FACTORIAL HepG2 Assay for human Hepatocyte Nuclear Factor 4 alpha (HNF4a) (AID 2282982; active = hit-call score of the fitted dose curve at least 0.9, where 1 is the maximum). The note with it: HepG2 HNF4a transactivation reporter, mRNA readout. In short, it runs like this: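 Cells used were human HepG2, transiently carrying GAL4-UAS reporter units read out against exogenous NR-GAL4 chimeras. Reporter transcript levels after 24 h dosing were quantified by fluorescent RT-PCR and capillary electrophoresis.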

The nature of test [17]: ATG_M_32_TRANS: Attagene TRANS-FACTORIAL HepG2 Assay for M32 Transcription Factor (Internal Marker) (AID 2282984; active = hit-call score of the fitted dose curve at least 0.9, where 1 is the maximum;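 note: transcript level of a background control reporter unit measured by RT-PCR and capillary electrophoresis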). The note with it: HepG2 Attagene TRANS M32 internal marker reporter. The essentials: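 Human hepatoma HepG2, transient MRTU transfection, 24 h treatment. RNA → RT-PCR → fluorescent primer extension → HpaI digest (2 h, 37 C) → CE. Positive-direction fit vs DMSO.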

In test [18] the target is Nuclear receptor subfamily 4 group A member 2 (Homo sapiens) (UniProt P43354). As to the kind of experiment: ATG_NURR1_TRANS: Attagene TRANS-FACTORIAL HepG2 Assay for human Nuclear Receptor Related Protein 1 (NURR1) (AID 2282985; active = hit-call score of the fitted dose curve at least 0.9, where 1 is the maximum). The note with it: HepG2 Attagene TRANS reporter, mRNA readout. The essentials: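 After 24 h chemical dosing, total RNA from transiently transfected HepG2 cells was reverse-transcribed and reporter cDNA PCR-amplified, FAM-labelled and analysed by capillary electrophoresis. Activity fitted in positive direction, DMSO as negative control.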

Test [19] addresses Oxysterols receptor LXR-alpha (Homo sapiens) (UniProt Q13133). As to the kind of experiment: ATG_LXRa_TRANS: Attagene TRANS-FACTORIAL HepG2 Assay for human Liver X Receptor alpha (LXRa) (AID 2282980; active = hit-call score of the fitted dose curve at least 0.9, where 1 is the maximum). The note with it: HepG2 Attagene TRANS reporter, LXRa transactivation. In short, it runs like this: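 Transfect HepG2 with GAL4-UAS multiplex reporter constructs (TRANS format, chimeric receptor-GAL4); treat 24 h; extract RNA, reverse-transcribe, PCR-amplify, FAM-label, HpaI-digest; resolve fragments by capillary electrophoresis. Upward response vs DMSO.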

Chain of Transcriptional activator Myb (Homo sapiens) (P10242 whole entry, looked up): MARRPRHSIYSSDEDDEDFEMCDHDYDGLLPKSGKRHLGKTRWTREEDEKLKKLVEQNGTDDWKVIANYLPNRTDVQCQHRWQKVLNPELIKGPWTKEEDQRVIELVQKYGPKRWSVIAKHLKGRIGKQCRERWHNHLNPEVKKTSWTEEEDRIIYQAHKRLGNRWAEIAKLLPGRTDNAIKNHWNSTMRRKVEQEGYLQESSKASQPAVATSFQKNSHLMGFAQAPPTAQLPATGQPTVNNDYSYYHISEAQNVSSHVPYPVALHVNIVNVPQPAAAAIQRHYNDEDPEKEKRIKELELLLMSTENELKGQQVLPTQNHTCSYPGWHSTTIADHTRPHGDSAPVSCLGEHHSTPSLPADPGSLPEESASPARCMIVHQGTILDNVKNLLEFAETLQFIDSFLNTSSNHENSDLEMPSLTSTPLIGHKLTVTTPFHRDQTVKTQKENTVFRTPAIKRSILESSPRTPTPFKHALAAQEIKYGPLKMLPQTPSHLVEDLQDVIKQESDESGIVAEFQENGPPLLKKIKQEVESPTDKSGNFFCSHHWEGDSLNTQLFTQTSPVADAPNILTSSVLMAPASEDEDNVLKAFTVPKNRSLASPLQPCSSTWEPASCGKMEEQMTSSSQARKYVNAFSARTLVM
Chain of Glucocorticoid receptor (Homo sapiens) (P04150 whole entry, looked up, the tested form may be a part): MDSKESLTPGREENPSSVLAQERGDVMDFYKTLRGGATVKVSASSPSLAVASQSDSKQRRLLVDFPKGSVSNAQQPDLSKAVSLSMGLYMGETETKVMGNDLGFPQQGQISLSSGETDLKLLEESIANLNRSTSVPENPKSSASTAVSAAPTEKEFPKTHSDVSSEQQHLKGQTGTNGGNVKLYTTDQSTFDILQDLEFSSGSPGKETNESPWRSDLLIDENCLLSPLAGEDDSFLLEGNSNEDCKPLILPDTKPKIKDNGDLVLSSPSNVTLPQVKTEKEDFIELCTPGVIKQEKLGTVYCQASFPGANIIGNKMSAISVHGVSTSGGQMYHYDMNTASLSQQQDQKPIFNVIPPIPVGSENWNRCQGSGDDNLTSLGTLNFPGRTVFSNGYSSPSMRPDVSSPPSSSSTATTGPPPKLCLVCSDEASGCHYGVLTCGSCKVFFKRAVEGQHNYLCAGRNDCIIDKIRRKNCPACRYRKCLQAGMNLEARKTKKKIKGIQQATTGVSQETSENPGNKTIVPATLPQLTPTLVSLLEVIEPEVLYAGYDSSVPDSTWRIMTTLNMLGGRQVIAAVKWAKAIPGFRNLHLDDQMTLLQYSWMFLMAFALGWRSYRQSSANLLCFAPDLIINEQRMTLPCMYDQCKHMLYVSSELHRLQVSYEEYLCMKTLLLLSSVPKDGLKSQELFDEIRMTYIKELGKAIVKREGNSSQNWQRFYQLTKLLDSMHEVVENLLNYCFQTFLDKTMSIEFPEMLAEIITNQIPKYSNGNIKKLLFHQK
Chain of Bile acid receptor (Homo sapiens) (Q96RI1 whole entry, looked up, the tested form may be a part): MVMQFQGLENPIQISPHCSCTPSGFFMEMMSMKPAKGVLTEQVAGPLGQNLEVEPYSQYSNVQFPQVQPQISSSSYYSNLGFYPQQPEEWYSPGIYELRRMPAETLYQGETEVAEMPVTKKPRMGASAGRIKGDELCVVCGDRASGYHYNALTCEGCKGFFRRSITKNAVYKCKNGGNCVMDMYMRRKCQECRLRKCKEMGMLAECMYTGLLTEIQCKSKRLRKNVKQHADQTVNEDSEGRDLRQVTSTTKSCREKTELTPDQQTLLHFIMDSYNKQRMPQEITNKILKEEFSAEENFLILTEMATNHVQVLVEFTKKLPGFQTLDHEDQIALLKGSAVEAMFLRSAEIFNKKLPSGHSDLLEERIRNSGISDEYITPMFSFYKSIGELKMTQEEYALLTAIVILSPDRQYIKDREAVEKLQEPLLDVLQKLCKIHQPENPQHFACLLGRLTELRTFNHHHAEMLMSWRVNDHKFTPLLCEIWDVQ
Chain of Myc proto-oncogene protein (Homo sapiens) (P01106 whole entry, looked up): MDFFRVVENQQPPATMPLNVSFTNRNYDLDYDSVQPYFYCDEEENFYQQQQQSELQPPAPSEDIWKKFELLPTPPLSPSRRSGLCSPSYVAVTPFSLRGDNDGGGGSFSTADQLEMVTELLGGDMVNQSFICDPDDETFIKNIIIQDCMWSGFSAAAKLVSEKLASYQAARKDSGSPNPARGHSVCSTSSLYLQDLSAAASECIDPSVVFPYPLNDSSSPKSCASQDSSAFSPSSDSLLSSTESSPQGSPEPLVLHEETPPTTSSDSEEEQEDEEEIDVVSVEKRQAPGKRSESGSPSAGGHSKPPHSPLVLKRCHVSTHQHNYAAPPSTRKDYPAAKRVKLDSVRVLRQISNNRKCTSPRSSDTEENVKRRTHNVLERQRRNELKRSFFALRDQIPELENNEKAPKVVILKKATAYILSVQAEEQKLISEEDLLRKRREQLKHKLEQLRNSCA
Chain of Estrogen receptor (Homo sapiens) (P03372 whole entry, looked up, the tested form may be a part): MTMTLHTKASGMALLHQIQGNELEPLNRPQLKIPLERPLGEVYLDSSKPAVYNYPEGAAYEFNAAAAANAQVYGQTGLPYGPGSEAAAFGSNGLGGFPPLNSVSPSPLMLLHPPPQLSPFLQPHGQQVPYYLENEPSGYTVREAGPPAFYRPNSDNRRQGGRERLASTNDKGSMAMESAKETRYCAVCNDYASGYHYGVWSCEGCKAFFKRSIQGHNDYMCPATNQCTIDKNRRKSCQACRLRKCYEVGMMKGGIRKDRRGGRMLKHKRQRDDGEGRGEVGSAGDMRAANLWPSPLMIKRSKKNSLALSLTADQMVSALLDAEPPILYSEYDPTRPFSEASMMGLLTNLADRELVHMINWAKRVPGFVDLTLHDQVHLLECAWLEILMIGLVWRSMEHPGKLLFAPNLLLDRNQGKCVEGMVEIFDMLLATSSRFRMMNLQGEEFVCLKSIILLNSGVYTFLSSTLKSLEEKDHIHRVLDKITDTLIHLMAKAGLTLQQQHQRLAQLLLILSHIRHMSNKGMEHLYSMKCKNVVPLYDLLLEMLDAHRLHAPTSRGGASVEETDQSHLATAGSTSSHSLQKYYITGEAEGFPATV
Chain of X-box-binding protein 1 (Homo sapiens) (P17861 whole entry, looked up): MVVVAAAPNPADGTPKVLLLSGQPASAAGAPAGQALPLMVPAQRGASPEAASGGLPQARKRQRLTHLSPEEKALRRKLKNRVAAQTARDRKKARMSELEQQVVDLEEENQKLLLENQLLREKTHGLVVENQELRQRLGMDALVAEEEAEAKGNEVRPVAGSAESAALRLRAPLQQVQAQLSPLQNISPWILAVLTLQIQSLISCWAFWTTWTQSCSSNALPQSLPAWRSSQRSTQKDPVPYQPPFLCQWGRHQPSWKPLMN
Chain of Nuclear respiratory factor 1 (Homo sapiens) (Q16656 whole entry, looked up): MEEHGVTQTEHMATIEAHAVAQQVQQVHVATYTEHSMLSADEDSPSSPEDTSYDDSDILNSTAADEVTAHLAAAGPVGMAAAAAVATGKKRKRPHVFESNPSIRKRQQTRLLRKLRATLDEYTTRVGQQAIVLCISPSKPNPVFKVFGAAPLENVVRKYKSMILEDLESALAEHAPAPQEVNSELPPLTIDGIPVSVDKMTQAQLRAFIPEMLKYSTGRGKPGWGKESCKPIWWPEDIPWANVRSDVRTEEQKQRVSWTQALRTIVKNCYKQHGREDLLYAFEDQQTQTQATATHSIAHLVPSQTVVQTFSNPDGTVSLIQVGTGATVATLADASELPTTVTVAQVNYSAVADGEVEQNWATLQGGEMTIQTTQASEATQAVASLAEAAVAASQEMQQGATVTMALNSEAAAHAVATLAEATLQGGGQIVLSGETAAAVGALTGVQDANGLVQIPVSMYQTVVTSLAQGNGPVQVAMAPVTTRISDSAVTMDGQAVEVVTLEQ
Chain of Oxysterols receptor LXR-beta (Homo sapiens) (P55055 whole entry, looked up, the tested form may be a part): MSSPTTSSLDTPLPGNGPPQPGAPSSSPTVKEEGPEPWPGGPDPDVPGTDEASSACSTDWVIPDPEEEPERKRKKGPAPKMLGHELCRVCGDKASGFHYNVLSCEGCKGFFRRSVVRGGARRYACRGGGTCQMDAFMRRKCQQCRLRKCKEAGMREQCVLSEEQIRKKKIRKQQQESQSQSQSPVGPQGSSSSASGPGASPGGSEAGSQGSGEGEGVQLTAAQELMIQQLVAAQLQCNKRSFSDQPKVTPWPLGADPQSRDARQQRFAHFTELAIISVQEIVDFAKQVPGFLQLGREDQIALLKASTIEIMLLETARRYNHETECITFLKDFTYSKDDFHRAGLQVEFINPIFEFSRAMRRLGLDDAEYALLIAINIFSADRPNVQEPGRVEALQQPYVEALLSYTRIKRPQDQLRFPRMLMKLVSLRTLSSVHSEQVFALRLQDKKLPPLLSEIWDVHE
Chain of Oxysterols receptor LXR-alpha (Homo sapiens) (Q13133 whole entry, looked up, the tested form may be a part): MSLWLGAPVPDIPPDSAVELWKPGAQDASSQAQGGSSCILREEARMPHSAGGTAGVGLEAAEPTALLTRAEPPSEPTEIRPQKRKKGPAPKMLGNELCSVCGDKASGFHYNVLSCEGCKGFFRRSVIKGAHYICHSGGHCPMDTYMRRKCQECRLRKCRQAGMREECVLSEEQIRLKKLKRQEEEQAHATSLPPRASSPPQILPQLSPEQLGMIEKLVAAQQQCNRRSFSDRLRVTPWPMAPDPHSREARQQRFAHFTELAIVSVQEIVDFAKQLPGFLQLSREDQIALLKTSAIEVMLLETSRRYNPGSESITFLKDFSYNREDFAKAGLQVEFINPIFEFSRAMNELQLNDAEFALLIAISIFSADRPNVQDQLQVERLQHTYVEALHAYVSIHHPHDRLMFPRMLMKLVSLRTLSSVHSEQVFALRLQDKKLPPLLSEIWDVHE

Turning to `CCCCC(CC)COP(=O)(OCC(CC)CCCC)OCC(CC)CCCC` (stereo unspecified), the outcome in test [1], in test [2], in test [3], in test [4], in [5] and in test [6] was inactive. Further, the call in test [7], in test [8], in test [9] and in test [10] was inactive.
As to `COc1ccc(OC(F)(F)F)cc1CN[C@H]1CCCN[C@H]1c1ccccc1`, the result in [2], in [12], in test [13], in test [3], in test [14] and in test [15] was inactive. For the same compound, the compound was classed as inactive in [16], in test [6], in [17], in [18], in test [7] and in test [8]. Further, the call in [9] and in [10] was inactive. Further, the AC50 – broadly, the midpoint of the concentration-response curve, whichever way the signal moves – in test [11] was 4.99 µM (active).
Turning to `CN(C)CCCN(C)CCCN(C)C`, the compound was classed as inactive in test [1], in test [2], in [13], in [3], in test [14] and in test [5]. Also, the call in [7], in test [8], in test [9] and in test [10] was inactive. In test [19], the AC50 is 23.8 µM (active).
As for `CC(C)OC(=O)C(C)(C)Oc1ccc(C(=O)c2ccc(Cl)cc2)cc1`, the compound was classed as inactive in test [1], in test [2], in test [4], in test [16], in test [6] and in [7]. The compound was classed as inactive in test [8], in test [9] and in [10]. The AC50 in [13] is 27.1 µM (active); in test [3] it was 54.4 µM (active); in [5], 26.8 µM (active); in test [18], 26.9 µM (active).
With `OCC(CO)n1cnc(-c2ccc(F)cc2)c1-c1ccnc(Oc2ccccc2)n1`, the compound was called inactive in [2], in test [11], in test [12], in [3], in test [14] and in test [4]. The compound was classed as inactive in test [15], in test [6], in test [7], in [8], in [9] and in test [10].
